Source: PubChem BioAssay (NCI)
About 83,000 compounds went through this panel and 20% of them were active in at least one assay; those are over-represented in the sample as a whole.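 Single-dose data. Exposure time 48 hours. Values below 10 considered active.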 The source made the active and inactive calls.

Columns and labels:
Test in all cases: NCI-60 one-dose screen, 48 h (100 = growth as untreated, 0 = no growth, -100 = all killed)
Settings in all cases: 10 µM unless noted
[1] = system: NCI-H23 lung
[2] = system: NCI-H226 lung
[3] = system: NCI-H322M lung
[4] = system: HOP-62 NSCLC
[5] = system: NCI-H460 lung
[6] = system: HOP-92 NSCLC
[7] = system: NCI-H522 lung
[8] = system: A549/ATCC NSCLC
[9] = system: 786-0 renal
[10] = system: COLO 205 colon
[11] = system: DU-145 prostate
[12] = system: K-562 leukemia
[13] = system: MALME-3M melanoma
[14] = system: MDA-MB-231 breast
[15] = system: RXF 393 renal
[16] = system: SF-268 CNS
[17] = system: SF-295 CNS
[18] = system: SF-539 CNS
[19] = system: UACC-257 melanoma
[20] = system: M14 melanoma

Measured: growth

CCCc1n(Cc2ccc3ccccc3n2)cc[n+]1Cc1ccc2ccccc2c1
active: [1] -11.6% | [4] 8.38% | [5] 7.73% | [6] -18.6% | [7] -0.784% | [10] -50% | [12] 5.05% | [13] -27.3% | [14] -5.49% | [15] 3.02% | [17] 4.45% | [19] -9.42% | [20] 3.06%
inactive: [2] 12.3% | [3] 25.7% | [8] 39.1% | [9] 34.7% | [11] 28.6% | [16] 17% | [18] 12.7%

COc1ccc(C2=Nn3c(nnc3-c3ccc(Cl)cc3N)SC2)cc1
inactive: [1] 105% | [2] 102% | [3] 109% | [4] 103% | [5] 104% | [6] 94.1% | [7] 85.6% | [8] 103% | [9] 107% | [10] 108% | [11] 117% | [12] 102% | [13] 104% | [14] 85.7% | [15] 104% | [16] 106% | [17] 94.3% | [18] 102% | [19] 95% | [20] 107%

Cc1[nH]nc2ccc3nc(-c4ccc5[nH]ncc5c4)c4c(c3c12)CCCC4
active: [6] 2.41% | [7] 0.13% | [10] 8.58% | [13] 7.88% | [15] 9.13%
inactive: [1] 31.1% | [2] 16.2% | [3] 36.9% | [4] 18.5% | [5] 19.3% | [8] 12.6% | [9] 34.4% | [11] 33.9% | [12] 14.3% | [14] 42.6% | [16] 33.8% | [17] 31.1% | [18] 18.7% | [19] 50.6% | [20] 18.9%

COc1cc2nccc(Oc3ccc(NC(=O)C4(C(=O)Nc5ccc(F)cc5)CC4)cc3)c2cc1O
active: [12] 9.3%
inactive: [1] 57.4% | [2] 67.1% | [3] 87.7% | [4] 57.6% | [5] 48.1% | [6] 33.4% | [7] 68% | [8] 56.4% | [9] 96.2% | [10] 91% | [11] 77.7% | [13] 64% | [14] 71% | [15] 58.5% | [16] 65.8% | [17] 35.2% | [18] 24.5% | [19] 71.5% | [20] 49.5%

C=CCn1c(C)nc2cc(Nc3nc(N4CCOCC4)nc4nc[nH]c34)ccc21
active: [6] 4.17%
inactive: [1] 106% | [2] 88.6% | [3] 88.3% | [4] 67.8% | [5] 94.1% | [7] 88.2% | [8] 95.1% | [9] 63.1% | [10] 97.9% | [11] 109% | [12] 71% | [13] 97.7% | [14] 77.7% | [15] 85.1% | [16] 99% | [17] 85% | [18] 87.3% | [19] 94% | [20] 97%

Cc1ccc(C2CC(c3cccs3)=NN2c2ccc(S(N)(=O)=O)cc2)s1 (stereo not given)
active: [10] -75.1%
inactive: [1] 107% | [2] 89.8% | [3] 98% | [4] 95.6% | [5] 88.8% | [6] 75.2% | [7] 63.2% | [8] 71.2% | [9] 98.5% | [11] 99.2% | [12] 77.9% | [13] 79.4% | [14] 91.6% | [15] 93.1% | [16] 96.5% | [17] 98.3% | [18] 104% | [19] 36.3% | [20] 81.9%

Cc1ccc2nc(CN(CCN(Cc3nc4ccc(C)cc4[nH]3)Cc3nc4ccc(C)cc4[nH]3)Cc3nc4ccc(C)cc4[nH]3)[nH]c2c1
active: [1] -57.3% | [2] -97.1% | [3] -95.7% | [4] -93.3% | [5] -94.8% | [6] -80.7% | [7] -86.4% | [8] -89.1% | [9] -97.3% | [10] -93.4% | [11] -99.6% | [12] -25.7% | [13] -70.4% | [14] -81.7% | [15] -92.5% | [16] -85% | [17] -86.8% | [18] -99.7% | [19] -91.8% | [20] -79.4%

CC(C)CC(NC(=O)OCC1c2ccccc2-c2ccccc21)C(=O)O (stereo not given)
inactive: [1] 101% | [2] 102% | [3] 101% | [4] 103% | [5] 115% | [6] 96.2% | [7] 96.6% | [8] 95.1% | [9] 98% | [10] 111% | [11] 116% | [12] 116% | [13] 109% | [14] 103% | [15] 103% | [16] 112% | [17] 77.2% | [18] 104% | [19] 102% | [20] 105%

COc1ccc(/C(=C\c2cc(OC)c(OC)c(OC)c2)C(=O)N2CCN(c3ccccc3)CC2)cc1O
inactive: [1] 99.2% | [2] 98.8% | [3] 100% | [4] 99% | [5] 106% | [6] 85.9% | [7] 84.4% | [8] 90% | [9] 103% | [10] 111% | [11] 115% | [12] 104% | [13] 104% | [14] 95.1% | [15] 98.2% | [16] 101% | [17] 96.2% | [18] 92.1% | [19] 93.1% | [20] 105%

Cc1nc2ccc(Nc3nc(Cl)nc(N4CCOCC4)n3)cc2n1Cc1ccccc1
active: [7] -38.6%
inactive: [1] 16.5% | [2] 82.5% | [3] 51% | [4] 50.1% | [5] 91.3% | [6] 36.1% | [8] 92% | [9] 68.3% | [10] 100% | [11] 94.2% | [12] 25.7% | [13] 96.8% | [14] 64.4% | [15] 65.1% | [16] 77% | [17] 87.3% | [18] 84.7% | [19] 104% | [20] 103%

COc1cc2c(cc1C)NC(=O)/C2=C\c1c[nH]c2ccccc12
inactive: [1] 79.9% | [2] 84% | [3] 65.8% | [4] 75.2% | [5] 40.6% | [6] 50.1% | [7] 54.7% | [8] 52.5% | [9] 65.4% | [10] 91.1% | [11] 78.6% | [12] 40.6% | [13] 75.9% | [14] 60.8% | [15] 47% | [16] 81.6% | [17] 26.4% | [18] 69.7% | [19] 90% | [20] 80.9%

COc1ccc(NC(=O)/C=C/c2ccc(Cl)c(Cl)c2)cn1
inactive: [1] 84.7% | [2] 68.3% | [3] 91.6% | [4] 90.1% | [5] 99% | [6] 87.1% | [7] 79.9% | [8] 79.1% | [9] 85.6% | [10] 101% | [11] 96.7% | [12] 58% | [13] 92% | [14] 95% | [15] 89.4% | [16] 95.7% | [17] 84.5% | [18] 98.2% | [19] 79.9% | [20] 95.9%

CCN(CC)CCCC(C)Nc1cnc(C(=O)Nc2cc(C)cc3cccnc23)cn1 (stereo not given)
inactive: [1] 96.3% | [2] 60.4% | [3] 84.2% | [4] 91.2% | [5] 79.5% | [6] 51.4% | [7] 96.8% | [8] 72.8% | [9] 88.2% | [10] 37% | [11] 80.7% | [12] 25.9% | [13] 107% | [14] 89.2% | [15] 72.3% | [16] 66.1% | [17] 98.9% | [18] 86.9% | [19] 71.7% | [20] 98.6%

O=C1c2ccccc2C(=O)c2c1oc1ccc3ccccc3c21
inactive: [1] 33.7% | [2] 85.5% | [3] 83.1% | [4] 108% | [5] 44.9% | [6] 102% | [7] 97.5% | [8] 60.8% | [9] 101% | [10] 107% | [11] 85.7% | [12] 101% | [13] 27.8% | [14] 60% | [15] 88.2% | [16] 76.7% | [17] 93.7% | [18] 78.3% | [19] 77.7% | [20] 57.1%

CCN(C)CCCOc1ccc(/C(=C(\C)Cc2cccc(OC)c2)c2ccc(OC(C)=O)cc2)cc1
inactive: [1] 93.9% | [2] 86.2% | [3] 98.5% | [4] 97% | [5] 105% | [6] 99.2% | [7] 94.3% | [8] 104% | [9] 101% | [10] 107% | [11] 104% | [12] 101% | [13] 97.3% | [14] 104% | [15] 106% | [16] 94.1% | [17] 99.1% | [18] 101% | [19] 109% | [20] 101%
